Among the data in PubChem BioAssay (NCATS) are Potency values, retold here.

Inconclusive results are not listed. Calls of active or inactive are those of the source. The call rests on the fitted dose curve; in most records, active means well fitted curve in the direction sought with a large enough effect; inconclusive means small, poorly fitted or top-dose-only effect, or another doubt; inactive means no such curve, though single readings can be large; an effect the other way counts as inactive or inconclusive.

The nature of test [1]: qHTS of pediatric cancer cell lines to identify multiple opportunities for drug repurposing: Primary screen for U-2 OS cells (AID 1347096). Further: nearly all actives have a fitted effect of over 50% in size. The method, boiled down: (§1)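 Cells (500-1,000/well) in growth media were settled 5 h at 37 degrees C, then given compounds for 48 h. Viability was read as CellTiter-Glo luminescence. Primary runs used MIPE at 11 points (0.78 nM-46 µM) and NPC at 8 points (0.59 nM-46 µM); follow-ups used 11 points.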

A short description of test [2]: qHTS of pediatric cancer cell lines to identify multiple opportunities for drug repurposing: Primary screen for Saos-2 cells (AID 1347097). Further: nearly all actives have a fitted effect of over 40% in size. Summed up: (§2)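 500-1,000 cells/well; 5 h pre-incubation 37 °C/5% CO2; compound pinned; 48 h; CellTiter-Glo, 15 min RT; luminescence. MIPE 11-pt from 0.78 nM, NPC 8-pt from 0.59 nM final. Bortezomib 2.3 µM final as positive control.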

A short description of test [3]: qHTS of pediatric cancer cell lines to identify multiple opportunities for drug repurposing: Primary screen for SK-N-SH cells (AID 1347098). Further: nearly all actives have a fitted effect of over 65% in size. The method, boiled down: (§3)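 Cells (500-1,000/well) rested 5 h, then received compounds for 48 h; metabolically active cells were measured by CellTiter-Glo luminescence. Final concentrations spanned up to 46 µM (MIPE, 11-point) or 0.59 nM-46 µM (NPC, 8-point) in primary screens, 11-point in follow-ups.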

The nature of test [4]: qHTS of pediatric cancer cell lines to identify multiple opportunities for drug repurposing: Primary screen for NB1643 cells (AID 1347099). Further: nearly all actives have a fitted effect of over 50% in size. The method, boiled down: as §2
Test [5] can be described thus: qHTS of pediatric cancer cell lines to identify multiple opportunities for drug repurposing: Primary screen for LAN-5 cells (AID 1347100). The method, boiled down: as §1
Test [6] can be described thus: qHTS of pediatric cancer cell lines to identify multiple opportunities for drug repurposing: Primary screen for BT-12 cells (AID 1347101). Further: nearly all actives have a fitted effect of over 25% in size. The method, boiled down: as §3
The nature of test [7]: qHTS of pediatric cancer cell lines to identify multiple opportunities for drug repurposing: Primary screen for Rh18 cells (AID 1347102). Further: nearly all actives have a fitted effect of over 65% in size. Summed up:
as §1

Test [8] can be described thus: qHTS of pediatric cancer cell lines to identify multiple opportunities for drug repurposing: Primary screen for OHS-50 cells (AID 1347103). Further: nearly all actives have a fitted effect of over 40% in size. Summed up:
as §3

A short description of test [9]: qHTS of pediatric cancer cell lines to identify multiple opportunities for drug repurposing: Primary screen for RD cells (AID 1347104). Further: nearly all actives have a fitted effect of over 55% in size. The method, boiled down: as §2
A short description of test [10]: qHTS of pediatric cancer cell lines to identify multiple opportunities for drug repurposing: Primary screen for MG 63 (6-TG R) cells (AID 1347105). Further: nearly all actives have a fitted effect of over 50% in size. Summed up: as §2
Potency means the concentration at half of the fitted maximal effect.

For the molecule `CN1CCN(c2cc(C(=O)Nc3ccc4c(c3)-c3c(c(C(N)=O)nn3-c3ccc(F)cc3)CC4)c(Cl)cn2)CC1`, the Potency in test [1] was 23.5 µM (active); in [2] it was 16.6 µM (active); in [3], 7.64 µM (active); in [4], 1.18 µM (active); in [5], 16.6 µM (active); in test [6], 30.6 µM (active). Moreover, the Potency in [7] is 20.9 µM (active); in test [8] it was 24.3 µM (active); in test [9], 16.6 µM (active); in [10] it was 23.5 µM (active).
For the molecule `Cc1ccc(C(=O)Nc2cccc(C(F)(F)F)c2)cc1-c1ccc2nc(NCCN3CCOCC3)ncc2c1`, in test [1], the Potency result is “inactive”. Also, the Potency in test [2] was 5.9 µM (active); in test [3], 9.61 µM (active); in test [4] it was 5.26 µM (active); in test [5] it was 14.8 µM (active); in test [6], 7.69 µM (active); in [7], 7.43 µM (active). The Potency is 3.85 µM (active) in test [8], 5.9 µM (active) in test [9] and 14.8 µM (active) in [10].
Turning to `O=c1[nH]c(=O)n(C2CCCO2)cc1F` (stereo not given), the Potency entry in test [1], in test [2], in test [3], in [4], in test [5] and in test [6] was “inactive” each time. Further, the Potency entry in test [7], in test [8], in [9] and in [10] was “inactive” in each case.
As to `Nc1nc(-c2nn(Cc3ccccc3F)c3ncccc23)nc(N)c1N1CCOCC1`, the Potency entry in [1], in [2], in test [3], in [4], in [5] and in test [6] was “inactive” in each case. Moreover, the Potency entry in test [7], in test [9] and in test [10] was “inactive” each time.
As for `CN1c2cc(O)c(N=NC(N)=O)cc2CC1S(=O)(=O)O` (stereo not given), the Potency result in test [1], in [2], in [3], in test [4], in [5] and in [6] was “inactive” throughout. The Potency entry in test [7], in test [8], in test [9] and in [10] was “inactive” in each case.
With `O=c1[nH]nc(Sc2ncc([N+](=O)[O-])s2)n1-c1ccc2c(c1)OCCO2`, the Potency in [1] was 11.8 µM (active); in [2], 10.5 µM (active); in test [3], 12.1 µM (active); in test [4], 4.69 µM (active); in test [5], 8.33 µM (active); in [6] it was 17.2 µM (active). For the same molecule, the Potency in test [7] was 9.35 µM (active); in test [8] it was 9.68 µM (active); in [9] it was 13.2 µM (active).
For `C=CCn1c(=O)c2cnc(Nc3ccc(N4CCN(C)CC4)cc3)nc2n1-c1cccc(C(C)(C)O)n1`, the Potency in test [1] is 3.72 µM (active); in test [2], 1.05 µM (active); in test [3], 0.681 µM (active); in [4] it was 0.187 µM (active); in test [5], 0.469 µM (active); in [6], 7.69 µM (active). Moreover, the Potency in test [7] is 7.43 µM (active); in test [8], 0.306 µM (active); in [9] it was 0.418 µM (active).
Take `CCS(=O)(=O)c1cccc(-c2cc(C(=O)NC3CCN(C)CC3)c(C)c3[nH]c4ncc(C)cc4c23)c1`: the Potency in [1] was 14.8 µM (active); in [2], 0.935 µM (active); in [3], 6.81 µM (active); in test [4] it was 0.526 µM (active); in test [5] it was 0.118 µM (active); in test [6], 6.11 µM (active). The Potency in test [7] is 1.18 µM (active); in test [8], 0.769 µM (active); in [9], 2.64 µM (active); in test [10] it was 14.8 µM (active).
With `COc1cccc2nc(-c3cccs3)nc(NN3C(=O)C=C(C)C3=O)c12`, the Potency in test [1] was 1.87 µM (active); in test [2], 0.743 µM (active); in test [3], 0.271 µM (active); in [4], 0.743 µM (active); in [5], 0.0935 µM (active); in test [7] it was 5.26 µM (active). Besides, the Potency in [8] was 1.72 µM (active); in test [9], 5.26 µM (active); in [10] it was 2.96 µM (active).
On to `Cc1cnc(Nc2ccc(F)cc2Cl)nc1-c1c[nH]c(C(=O)N[C@H](CO)c2cccc(Cl)c2)c1`, for which the Potency in test [1] is 7.43 µM (active); in [2] it was 1.48 µM (active); in [3], 17.1 µM (active); in test [4], 18.7 µM (active); in [5], 0.469 µM (active); in test [7] it was 16.6 µM (active). Further, the Potency in test [8] was 0.544 µM (active); in test [9], 2.35 µM (active).
As for `NC(=O)Nc1cc(-c2cccc(F)c2)sc1C(=O)N[C@H]1CCCNC1`, the Potency in test [1] is 0.935 µM (active); in test [2], 1.32 µM (active); in test [3], 1.71 µM (active); in test [4], 0.526 µM (active); in test [7], 13.2 µM (active); in [9] it was 3.72 µM (active). In test [10], the Potency is 7.43 µM (active).
Turning to `COc1cc(OC2CCN(C)CC2)ccc1Nc1ncc2c(n1)n(C1CCCC1)c(=O)n2C`, the Potency is 23.5 µM (active) in [1]; 18.7 µM (active) in test [2]; 12.1 µM (active) in [3]; 10.5 µM (active) in [4]; 13.2 µM (active) in test [5]; 20.9 µM (active) in test [7]. Moreover, the Potency is 19.3 µM (active) in test [8] and 18.7 µM (active) in test [9].
`CC[C@@H]1C(=O)N(C)c2cnc(Nc3ccc(C(=O)NC4CCN(C)CC4)cc3OC)nc2N1C1CCCC1`: the Potency in test [1] was 14.8 µM (active); in test [2] it was 0.0469 µM (active); in test [3], 2.41 µM (active); in [4], 1.32 µM (active); in [7], 5.9 µM (active); in test [8] it was 0.0544 µM (active). Further, the Potency in test [9] is 0.059 µM (active).
Regarding `CC(=O)OCC(=O)[C@@]1(O)[C@H](C)C[C@H]2[C@@H]3C=C(C)C4=Cc5c(cnn5-c5ccccc5)C[C@]4(C)[C@@H]3[C@@H](O)C[C@@]21C`, the Potency in test [1] is 18.7 µM (active); in test [2], 18.7 µM (active); in test [4] it was 13.2 µM (active); in [6], 21.7 µM (active); in test [7], 13.2 µM (active); in test [8] it was 19.3 µM (active). Moreover, the Potency in [9] is 16.6 µM (active); in [10] it was 18.7 µM (active). Further, the Potency result in [3] was “inactive”.
